Drawing on the supplement of paper PMC10849652, this text covers log2 fold change for 40 targets.

The full data set covers some 8,800 targets. This sample favours those with a hit. About 0.5% of all pairs of compound and target were hits. Values without a mark were called inactive.

Sequence of UniProt Q96K49 (Q96K49 whole entry, looked up): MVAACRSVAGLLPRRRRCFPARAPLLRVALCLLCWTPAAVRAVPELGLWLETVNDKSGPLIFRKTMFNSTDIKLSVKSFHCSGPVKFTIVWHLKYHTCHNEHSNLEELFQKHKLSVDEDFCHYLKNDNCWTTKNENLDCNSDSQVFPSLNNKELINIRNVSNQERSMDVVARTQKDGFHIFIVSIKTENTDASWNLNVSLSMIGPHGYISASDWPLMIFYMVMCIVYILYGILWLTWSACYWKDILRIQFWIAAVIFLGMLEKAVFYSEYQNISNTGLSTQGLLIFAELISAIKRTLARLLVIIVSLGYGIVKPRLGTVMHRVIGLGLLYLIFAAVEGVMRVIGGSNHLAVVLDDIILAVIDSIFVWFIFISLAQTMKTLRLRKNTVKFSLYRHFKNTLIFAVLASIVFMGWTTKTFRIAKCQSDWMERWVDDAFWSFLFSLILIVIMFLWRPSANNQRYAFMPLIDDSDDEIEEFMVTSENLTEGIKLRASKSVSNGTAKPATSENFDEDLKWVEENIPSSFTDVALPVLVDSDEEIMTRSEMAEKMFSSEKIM
Sequence of UniProt Q0IIM8 (Q0IIM8 whole entry, looked up): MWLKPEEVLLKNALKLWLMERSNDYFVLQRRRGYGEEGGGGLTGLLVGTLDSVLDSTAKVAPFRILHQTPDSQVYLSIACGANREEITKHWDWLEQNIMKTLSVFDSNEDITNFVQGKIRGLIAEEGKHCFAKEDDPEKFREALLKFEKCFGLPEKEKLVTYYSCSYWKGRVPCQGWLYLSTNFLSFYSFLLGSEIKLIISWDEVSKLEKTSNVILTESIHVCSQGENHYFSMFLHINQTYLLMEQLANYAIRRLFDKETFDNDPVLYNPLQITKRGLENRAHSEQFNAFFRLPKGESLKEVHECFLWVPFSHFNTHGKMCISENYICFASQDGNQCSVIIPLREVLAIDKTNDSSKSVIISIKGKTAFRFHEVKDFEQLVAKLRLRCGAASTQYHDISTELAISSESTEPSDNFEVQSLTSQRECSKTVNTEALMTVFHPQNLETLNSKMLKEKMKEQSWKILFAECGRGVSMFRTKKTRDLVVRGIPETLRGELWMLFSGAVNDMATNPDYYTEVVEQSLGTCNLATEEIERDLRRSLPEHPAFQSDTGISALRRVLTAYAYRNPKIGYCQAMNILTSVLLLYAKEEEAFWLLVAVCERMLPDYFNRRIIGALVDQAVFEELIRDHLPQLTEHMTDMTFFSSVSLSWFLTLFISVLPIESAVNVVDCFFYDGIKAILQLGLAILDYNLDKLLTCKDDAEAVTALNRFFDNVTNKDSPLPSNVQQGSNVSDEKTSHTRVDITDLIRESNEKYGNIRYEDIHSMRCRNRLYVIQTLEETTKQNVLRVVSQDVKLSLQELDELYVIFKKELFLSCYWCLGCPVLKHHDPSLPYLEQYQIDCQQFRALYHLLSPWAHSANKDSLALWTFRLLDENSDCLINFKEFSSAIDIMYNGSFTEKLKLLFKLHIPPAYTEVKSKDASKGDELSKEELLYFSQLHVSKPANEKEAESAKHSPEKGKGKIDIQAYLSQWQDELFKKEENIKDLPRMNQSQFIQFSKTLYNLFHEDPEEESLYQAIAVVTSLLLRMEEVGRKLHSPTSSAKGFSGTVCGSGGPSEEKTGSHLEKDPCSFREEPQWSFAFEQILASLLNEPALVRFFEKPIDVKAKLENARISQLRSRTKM
Sequence of UniProt P42166 (P42166 whole entry, looked up): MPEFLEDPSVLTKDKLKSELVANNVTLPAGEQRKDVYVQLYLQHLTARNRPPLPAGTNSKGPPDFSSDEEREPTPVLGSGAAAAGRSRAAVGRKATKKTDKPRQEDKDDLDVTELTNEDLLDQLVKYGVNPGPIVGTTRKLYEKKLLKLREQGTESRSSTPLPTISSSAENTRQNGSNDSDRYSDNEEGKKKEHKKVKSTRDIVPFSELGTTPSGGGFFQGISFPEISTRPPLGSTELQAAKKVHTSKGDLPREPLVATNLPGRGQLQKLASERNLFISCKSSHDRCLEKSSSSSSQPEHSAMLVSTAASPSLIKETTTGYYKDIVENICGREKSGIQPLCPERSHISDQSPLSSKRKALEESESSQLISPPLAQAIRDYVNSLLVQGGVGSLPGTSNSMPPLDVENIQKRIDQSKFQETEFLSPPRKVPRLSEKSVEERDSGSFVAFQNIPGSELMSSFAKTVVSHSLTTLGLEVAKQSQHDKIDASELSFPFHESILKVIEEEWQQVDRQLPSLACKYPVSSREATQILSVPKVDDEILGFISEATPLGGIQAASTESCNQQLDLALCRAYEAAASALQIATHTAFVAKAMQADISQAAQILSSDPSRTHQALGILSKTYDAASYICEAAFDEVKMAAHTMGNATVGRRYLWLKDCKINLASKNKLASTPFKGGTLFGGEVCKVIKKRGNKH
Sequence of UniProt Q96CW5 (Q96CW5 whole entry, looked up): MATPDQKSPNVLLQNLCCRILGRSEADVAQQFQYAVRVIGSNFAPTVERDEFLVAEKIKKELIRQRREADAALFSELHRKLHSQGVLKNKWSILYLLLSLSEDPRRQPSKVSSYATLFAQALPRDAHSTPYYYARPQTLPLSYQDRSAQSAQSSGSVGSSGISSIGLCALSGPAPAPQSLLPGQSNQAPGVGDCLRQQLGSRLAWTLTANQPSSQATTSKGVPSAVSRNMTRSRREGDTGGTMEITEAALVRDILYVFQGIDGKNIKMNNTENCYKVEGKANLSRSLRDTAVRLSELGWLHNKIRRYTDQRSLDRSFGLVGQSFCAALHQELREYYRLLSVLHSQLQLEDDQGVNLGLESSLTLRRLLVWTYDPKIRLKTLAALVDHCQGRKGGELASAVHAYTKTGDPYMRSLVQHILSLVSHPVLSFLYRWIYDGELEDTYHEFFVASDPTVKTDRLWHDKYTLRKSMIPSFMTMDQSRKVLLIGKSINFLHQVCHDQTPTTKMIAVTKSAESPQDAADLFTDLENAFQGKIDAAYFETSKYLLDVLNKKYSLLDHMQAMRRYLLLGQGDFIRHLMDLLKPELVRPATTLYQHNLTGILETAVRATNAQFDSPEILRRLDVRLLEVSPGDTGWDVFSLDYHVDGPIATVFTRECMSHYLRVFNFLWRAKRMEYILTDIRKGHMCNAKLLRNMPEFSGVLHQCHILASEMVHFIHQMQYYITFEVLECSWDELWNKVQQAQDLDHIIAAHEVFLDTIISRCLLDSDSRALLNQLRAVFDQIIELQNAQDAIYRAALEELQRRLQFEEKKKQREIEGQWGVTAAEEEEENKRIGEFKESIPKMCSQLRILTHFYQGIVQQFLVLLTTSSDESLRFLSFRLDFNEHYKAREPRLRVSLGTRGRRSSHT
Sequence of UniProt Q9BSJ2 (Q9BSJ2 whole entry, looked up): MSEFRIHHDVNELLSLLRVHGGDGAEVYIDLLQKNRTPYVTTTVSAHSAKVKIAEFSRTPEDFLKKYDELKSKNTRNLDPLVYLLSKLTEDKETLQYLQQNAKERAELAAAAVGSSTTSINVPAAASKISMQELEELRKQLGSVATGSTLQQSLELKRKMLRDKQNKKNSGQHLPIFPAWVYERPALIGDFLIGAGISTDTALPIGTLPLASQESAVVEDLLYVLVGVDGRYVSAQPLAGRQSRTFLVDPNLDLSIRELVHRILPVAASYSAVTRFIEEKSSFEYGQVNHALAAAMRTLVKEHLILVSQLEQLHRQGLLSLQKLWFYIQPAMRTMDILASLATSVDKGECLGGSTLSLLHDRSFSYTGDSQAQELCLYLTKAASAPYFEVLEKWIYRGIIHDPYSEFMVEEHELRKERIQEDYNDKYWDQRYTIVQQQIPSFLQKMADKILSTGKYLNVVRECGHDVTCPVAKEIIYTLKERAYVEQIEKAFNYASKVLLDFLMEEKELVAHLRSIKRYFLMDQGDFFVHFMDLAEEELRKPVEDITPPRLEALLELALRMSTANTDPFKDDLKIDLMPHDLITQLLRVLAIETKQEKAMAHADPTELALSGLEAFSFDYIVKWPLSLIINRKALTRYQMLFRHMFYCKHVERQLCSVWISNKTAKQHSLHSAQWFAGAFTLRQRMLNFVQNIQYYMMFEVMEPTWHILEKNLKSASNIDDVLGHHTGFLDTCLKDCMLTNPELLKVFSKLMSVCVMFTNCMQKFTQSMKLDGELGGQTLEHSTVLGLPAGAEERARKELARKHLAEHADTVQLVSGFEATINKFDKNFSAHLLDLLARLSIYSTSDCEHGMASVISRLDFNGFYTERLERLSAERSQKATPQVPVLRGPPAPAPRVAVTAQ
Sequence of UniProt Q01085 (Q01085 whole entry, looked up): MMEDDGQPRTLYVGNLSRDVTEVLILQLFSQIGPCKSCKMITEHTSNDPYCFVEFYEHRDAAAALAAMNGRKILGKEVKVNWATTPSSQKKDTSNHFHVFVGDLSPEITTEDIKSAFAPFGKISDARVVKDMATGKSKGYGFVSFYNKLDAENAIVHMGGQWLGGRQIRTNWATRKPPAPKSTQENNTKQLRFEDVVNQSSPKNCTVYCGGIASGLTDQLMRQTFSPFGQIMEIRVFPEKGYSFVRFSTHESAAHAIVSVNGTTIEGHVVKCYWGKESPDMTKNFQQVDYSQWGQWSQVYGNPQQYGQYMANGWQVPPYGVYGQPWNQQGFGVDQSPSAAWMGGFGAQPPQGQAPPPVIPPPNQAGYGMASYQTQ
Sequence of UniProt Q6IPR3 (Q6IPR3 whole entry, looked up): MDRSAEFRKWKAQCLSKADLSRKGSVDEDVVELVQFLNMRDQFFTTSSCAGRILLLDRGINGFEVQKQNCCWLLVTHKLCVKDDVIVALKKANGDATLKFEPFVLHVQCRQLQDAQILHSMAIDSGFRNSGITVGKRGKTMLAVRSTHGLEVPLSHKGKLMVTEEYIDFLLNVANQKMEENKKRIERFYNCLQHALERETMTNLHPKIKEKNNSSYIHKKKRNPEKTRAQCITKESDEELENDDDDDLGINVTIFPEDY
Sequence of UniProt Q5JUR7 (Q5JUR7 whole entry, looked up): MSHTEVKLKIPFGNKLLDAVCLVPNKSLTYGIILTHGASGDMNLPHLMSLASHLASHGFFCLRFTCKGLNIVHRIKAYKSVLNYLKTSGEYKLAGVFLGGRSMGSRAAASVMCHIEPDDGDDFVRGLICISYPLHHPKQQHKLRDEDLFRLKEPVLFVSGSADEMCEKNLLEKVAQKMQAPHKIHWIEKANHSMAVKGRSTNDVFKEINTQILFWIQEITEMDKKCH

Compound in one experiment: C1=CC=C(C=C1)[C@H](COC2=CC3=C(C=C2)NC(=O)N3)NC(=O)C4=CC=CN(C4=O)CC5=CC(=C(C=C5)F)F
Put plainly: log2 fold change, soluble protein after heating vs DMSO (PISA); higher = thermal stabilisation; K562 lysate, 10 uM; active = over 0.2 and 3.5 SD of the protein, either way, in both replicates (recomputed). The method in brief:
(§1)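 Values give the log-two fold change in thermal stability against solvent controls, from duplicates. Crude K562 extract at 1 mg/mL protein, made by dounce homogenisation in PBS pH 7.4 with 1 mM MgCl2, was treated with 10 μM compound for 30 min. After 3 min heating across 48°C-58°C, aliquots were pooled, adjusted to 0.5% NP-40 at 4°C and centrifuged at 21,000xg for 90 min. The supernatant was measured by TMTpro 16plex LC-MS/MS with channel sums equalised.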
As for UFSP2 (UniProt Q9NUQ7), the log2 fold change is 0.059.
Regarding TOPBP1 (UniProt Q92547), the log2 fold change was 0.012.
Turning to UBR3 isoform 4 (UniProt Q6ZT12), the log2 fold change was -0.027.
As for TBC1D23 (UniProt Q9NUY8), the log2 fold change is 0.007.
For the target TBC1D2B (UniProt Q9UPU7), the log2 fold change is -0.024.
Turning to TMEM87B (UniProt Q96K49), the log2 fold change is 0.529 (active).
With TNIK isoform 4 (UniProt Q9UKE5), the log2 fold change is 0.015.
In the case of TLK2 isoform 2 (UniProt Q86UE8), the log2 fold change is 0.014.
Turning to TK1 (UniProt K7ERV3), the log2 fold change was -0.044.
For TTF2 (UniProt Q9UNY4), the log2 fold change is -0.092.
On to TTC12 isoform 2 (UniProt Q9H892), for which the log2 fold change is -0.123.
With TIAL1 isoform 2 (UniProt Q01085), the log2 fold change was 0.068.
Turning to TUBB (UniProt P07437), the log2 fold change is 0.025.
As for TRIM11 (UniProt Q96F44), the log2 fold change was 0.028.
Regarding TK1 (UniProt P04183), the log2 fold change was 0.006.
Regarding TUBB4B (UniProt P68371), the log2 fold change was 0.001.
Regarding TDRD3 isoform 3 (UniProt Q9H7E2), the log2 fold change was 0.082.
On to TTMP isoform 3 (UniProt Q5BVD1), for which the log2 fold change is -0.051.
Turning to TRIM23 (UniProt P36406), the log2 fold change was 0.036.
On the same count and under the same terms, for TGFBRAP1 (UniProt Q8WUH2) the value was -0.035; for TPM4 (UniProt P67936), -0.003.
Take TRIP12 isoform 2 (UniProt Q14669): the log2 fold change was -0.043.
Turning to TRAPPC6A isoform 2 (UniProt O75865), the log2 fold change is 0.025.
On the same count and under the same terms, for TPP2 (UniProt P29144) the value was 0.006; for TYW3 (UniProt Q6IPR3), 0.082.
Take TPM3 (UniProt P06753): the log2 fold change is -0.018.
On the same count and under the same terms, for TBC1D8B (UniProt Q0IIM8) the value was -0.086; for UBTF (UniProt P17480), -0.031; for TTL (UniProt Q8NG68), 0.004.
Still for that read-out and setting: for TEX30 (UniProt Q5JUR7) the value was -0.074; for UCHL5 (UniProt Q5LJA9), 0.002; for TMPO (UniProt P42166), -0.013.
With TRIM33 isoform 2 (UniProt Q9UPN9), the log2 fold change was 0.003.
For the target TRIP13 (UniProt Q15645), the log2 fold change was 0.006.
Consider UBXN2B (UniProt Q14CS0), for which the log2 fold change was 0.028.
Still for that read-out and setting: the result for TUBGCP3 (UniProt Q96CW5) reads -0.007.
In the case of UBE2H (UniProt P62256), the log2 fold change is 0.024.
Regarding TUBGCP2 isoform 4 (UniProt Q9BSJ2), the log2 fold change is 0.009.
As for TRAF2 isoform 2 (UniProt Q12933), the log2 fold change is -0.006.
Regarding TTC5 (UniProt Q8N0Z6), the log2 fold change was -0.022.

Compound in the next experiment: CC1=C(SC2=C1C(=N[C@H](C3=NN=C(N32)C)CC(=O)N)C4=CC=C(C=C4)Cl)C
Described as above. The method in brief:
as §1
With UFSP2 (UniProt Q9NUQ7), the log2 fold change is 0.
For TOPBP1 (UniProt Q92547), the log2 fold change was 0.001.
Consider UBR3 isoform 4 (UniProt Q6ZT12), for which the log2 fold change was -0.032.
Still for that read-out and setting: the result for TBC1D23 (UniProt Q9NUY8) reads 0.01; that for TBC1D2B (UniProt Q9UPU7), 0.139.
As for TMEM87B (UniProt Q96K49), the log2 fold change is 0.02.
For TNIK isoform 4 (UniProt Q9UKE5), the log2 fold change was -0.002.
Same read-out and setting: for TLK2 isoform 2 (UniProt Q86UE8) the value was -0.027.
As for TK1 (UniProt K7ERV3), the log2 fold change was 0.007.
The same measure, in the same setting: for TTF2 (UniProt Q9UNY4) the value was 0.029; for TTC12 isoform 2 (UniProt Q9H892), -0.131.
Same read-out and setting: the result for TIAL1 isoform 2 (UniProt Q01085) reads 0.017.
In the case of TUBB (UniProt P07437), the log2 fold change is 0.027.
Regarding TRIM11 (UniProt Q96F44), the log2 fold change is 0.035.
With TK1 (UniProt P04183), the log2 fold change is 0.037.
Still for that read-out and setting: for TUBB4B (UniProt P68371) the value was 0.03; for TDRD3 isoform 3 (UniProt Q9H7E2), 0.037; for TTMP isoform 3 (UniProt Q5BVD1), 0.091.
For the target TRIM23 (UniProt P36406), the log2 fold change is -0.05.
Take TGFBRAP1 (UniProt Q8WUH2): the log2 fold change was 0.024.
In the case of TPM4 (UniProt P67936), the log2 fold change was 0.057.
With TRIP12 isoform 2 (UniProt Q14669), the log2 fold change was 0.07.
As to TRAPPC6A isoform 2 (UniProt O75865), the log2 fold change is 0.046.
The same measure, in the same setting: the result for TPP2 (UniProt P29144) reads 0.008; that for TYW3 (UniProt Q6IPR3), 0.006.
Still for that read-out and setting: the result for TPM3 (UniProt P06753) reads 0.008; that for TBC1D8B (UniProt Q0IIM8), -0.078.
For UBTF (UniProt P17480), the log2 fold change is 0.028.
TTL (UniProt Q8NG68): the log2 fold change is -0.029.
As to TEX30 (UniProt Q5JUR7), the log2 fold change was 0.066.
With UCHL5 (UniProt Q5LJA9), the log2 fold change was -0.059.
As to TMPO (UniProt P42166), the log2 fold change was 0.015.
As to TRIM33 isoform 2 (UniProt Q9UPN9), the log2 fold change is 0.009.
Consider TRIP13 (UniProt Q15645), for which the log2 fold change is 0.015.
Take UBXN2B (UniProt Q14CS0): the log2 fold change is -0.03.
Regarding TUBGCP3 (UniProt Q96CW5), the log2 fold change is -0.004.
Take UBE2H (UniProt P62256): the log2 fold change was 0.02.
The same measure, in the same setting: for TUBGCP2 isoform 4 (UniProt Q9BSJ2) the value was -0.015.
TRAF2 isoform 2 (UniProt Q12933): the log2 fold change was 0.005.
As to TTC5 (UniProt Q8N0Z6), the log2 fold change was 0.009.
